An excerpt weighted towards active compounds, which were near 18% of everything screened.
LDHA inh: inhibitors of human lactate dehydrogenase A | 480,000 compounds, 0.15% hits | activity change, % (values are at about 110 or 230 µM) | purified LDHA, NADH/diaphorase-resazurin fluorescence; active compounds read low | P00338; in the data active = activity change below about -30%; inconclusive = mostly about -25% to -30%
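Human LDH5 at 2 nM final in Tris HCl pH 7.4 with 0.06 mM NADH and 0.2 mM pyruvate, reacted 5 minutes at room temperature. Remaining NADH coupled via diaphorase/resazurin; resorufin fluorescence read at 0 and 20 minutes, normalized to enzyme-free and DMSO wells.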
IL-1B inflam inh: inhibitors of inflammasome signaling (IL-1 beta secretion); THP-1 LPS/ATP IL-1B secretion, AlphaLISA, 16 h; active compounds read low; activity change, % at 57.5 µM; 360,000 compounds, 4.7% hits; AID 743279; in the data active = activity change below about -50%; inconclusive = mostly about -30% to -49%
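Secreted IL-1B measured by AlphaLISA bead assay after 16 h compound exposure of THP-1 cells; compounds (final up to 57.5 uM) added 1 h before LPS (250 ng/mL) and ATP (1.25 mM) stimulation; lower signal means less secretion.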
RORgamma inh: ROR gamma (mouse) transcription inhibition | Potency, µM (titrated, usually from 53.6 µM), usual class: inhibitors | 310,000 compounds, 5.4% hits | Drosophila S2 Gal4-RORgamma UAS-luciferase reporter, 20 h | AID 2551; note: nearly all actives have a fitted effect of over 60% in size
Target sequence (P51450 whole entry, looked up, the tested form may be a part): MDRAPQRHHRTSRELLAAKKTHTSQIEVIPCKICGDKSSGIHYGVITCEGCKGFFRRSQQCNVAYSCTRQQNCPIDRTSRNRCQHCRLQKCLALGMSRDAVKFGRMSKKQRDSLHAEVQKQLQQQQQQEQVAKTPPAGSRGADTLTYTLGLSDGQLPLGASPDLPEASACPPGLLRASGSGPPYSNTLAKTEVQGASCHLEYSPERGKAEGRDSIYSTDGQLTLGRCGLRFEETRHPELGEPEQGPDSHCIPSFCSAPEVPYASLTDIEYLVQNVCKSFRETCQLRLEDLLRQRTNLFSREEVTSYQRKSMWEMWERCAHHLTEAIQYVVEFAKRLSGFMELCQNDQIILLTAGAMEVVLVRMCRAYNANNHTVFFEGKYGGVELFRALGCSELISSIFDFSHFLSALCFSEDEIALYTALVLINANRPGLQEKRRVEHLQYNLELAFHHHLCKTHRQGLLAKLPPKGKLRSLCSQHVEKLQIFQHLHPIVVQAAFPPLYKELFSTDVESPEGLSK
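ROR gamma transcriptional activity was tracked as Gal4-UAS luciferase output in stably transfected Drosophila Schneider cells, with compound added 1 hr before 700 uM copper sulfate induction and a 20 hr ambient-temperature incubation.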
TDP1 cell CPT: growth inhibition of DT40 Tdp1-/-;hTDP1 cells with camptothecin (screen for TDP1 inhibitors) | Potency, µM (titrated, usually from 46.2 µM), usual class: inhibitors | chicken DT40 Tdp1-/-;hTDP1 cells + 20 nM CPT, ATP luminescence, 48 h | 420,000 compounds, 12% hits; note: nearly all actives have a fitted effect of over 55% in size
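Chicken DT40 Tdp1-/- cells stably complemented with human TDP1 were seeded at 400 cells/well in medium containing 20 nM camptothecin, exposed to pin-transferred compounds, and grown at 37 °C for at least 48 hr. Viability was read as ATP luminescence.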
Gal4-VP16 FLuc: Gal4-VP16 reporter inhibition counter-screen; Drosophila S2 Gal4-VP16 UAS-luciferase, luminescence, 20 h; Potency, µM (titrated, usually from 53.6 µM), usual class: inhibitors; 310,000 compounds, 3.5% hits;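 note: Gal4-VP16 expression switched on by copper sulfate through the metallothionein promoter; nearly all actives have a fitted effect of over 50% in size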
TDP1 cell noCPT: qHTS for Inhibitors of human tyrosyl-DNA phosphodiesterase 1 (TDP1): qHTS in cells in absence of CPT; Potency, µM (highest dose often 46.2 µM), hits mostly inhibitors; DT40 Tdp1-/- hTDP1 cells, no CPT, ATP luminescence, 48 h; 420,000 compounds, 15% hits; note: nearly all actives have a fitted effect of over 55% in size
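Luminescent ATP content (CellTiter-Glo) served as the growth readout. Knockout chicken DT40 cells expressing human TDP1 were exposed to compounds without camptothecin for a minimum 48 hr at 37 °C.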
A number is an active result; – = inactive; ? = inconclusive; · = no result given; [ ] = remark or other dose. Unless noted, calls come from the whole dose curve; as a rule, active = well fitted curve in the direction sought with a large enough effect; inconclusive = small, poorly fitted or top-dose-only effect, or another doubt; inactive = no such curve, though single readings can be large; an effect the other way counts as inactive or inconclusive.

SMILES | LDHA inh | IL-1B inflam inh | RORgamma inh | TDP1 cell CPT | Gal4-VP16 FLuc | TDP1 cell noCPT
O=C(Sc1ccc(Cl)cc1)c1ccccn1 | – | -83 | · | 16µM | · | 16µM
CNC(=S)Nc1ccc(Br)cc1 | – | – | 35µM | – | – | –
Cc1ccccc1S(=O)Cc1ccc(C(=O)NC2CC2)o1 (stereo unspecified) | – | – | – | – | – | –
COc1ccc(CNc2nc(-c3ccc(OC)c(OC)c3)cc(C(F)(F)F)n2)cc1 | – | · | · | ? | · | ?
O=C(Nc1ccc(F)cc1)N1c2ccccc2Sc2ccccc21 | – | · | · | · | · | ·
CNc1nc(-c2ccc3c(c2)CCN3C(=O)c2cccc(F)c2)cs1 | – | ? | – | 23µM | – | 21µM
O=C(Nc1ncc(Cc2ccccc2Cl)s1)c1ccc([N+](=O)[O-])cc1 | – | – | 2µM | ? | 2.8µM | ?
CCN(CC)c1ccc(NC(=S)NCC2CCCO2)cc1 (stereo unspecified) | – | – | 14µM | ? | 13µM | ?
COc1ccc(OC)c(C=Cc2ccc([N+](=O)[O-])cc2)c1 | – | – | · | – | · | ?
COc1ccc(NC(=O)c2csc3c2CCCC3)cc1 | – | – | – | – | ? | –
CC(C)(C)c1ccc(C(=O)Nc2nnc(C3=COCCO3)o2)cc1 | – | – | 0.18µM | 13µM | ? | 16µM
Clc1ccc(C2Nc3cccc4cccc(c34)N2)cc1Cl | – | – | –[1.91 µM] | ? | – | ?
N/C(=N\OC(=O)c1ccc(Cl)cc1)c1ccccn1 | – | – | 8.9µM | – | 10µM | –
CCN(C)Cc1cccc(CNC(=O)CCc2ncc(-c3ccccc3)o2)c1 | – | · | · | · | · | ·
CCCCc1ccc(NC(=O)CSc2nc3ncccc3[nH]2)cc1 | – | – | – | 2.59µM | – | 1.16µM
COc1ccccc1N(Cc1cc2ccc(C)cc2[nH]c1=O)C(C)=O | – | – | – | – | – | –
CCOC(=O)NC(Nc1ccc(Cl)cc1)(C(=O)OCC)C(F)(F)F (stereo unspecified) | – | · | · | · | · | ·
CCCCc1c(-c2ccccc2)ncn1CCc1ccccc1OC | – | ? | · | ? | · | 16µM
CC(=O)c1ccc(NC(=O)COC(=O)c2cc(C)nc3ccccc23)cc1 | – | · | · | · | · | ·
CC(Nc1nc(N2CCNCC2)nc2ccccc12)c1ccccc1 (stereo unspecified) | – | -103.7 | – | 4.11µM | – | 5.17µM
CCOc1ccc(CCNC(=O)c2c(C)noc2C)cc1OCC | – | – | · | – | · | –
O=C(Nc1c(-c2ccccc2)nc2ccccn12)c1cccc(F)c1 | -31.1 | – | – | – | – | –
CC(=O)c1ccc(N2CCN(C(=O)c3cc(F)c(F)cc3C)CC2)c(F)c1 | – | · | · | · | · | ·
Cc1nnc(N=c2ssnc2Cl)o1 | – | – | · | 1.03µM | · | 1.03µM
Cc1ccccc1OCc1nnc(SCc2ccc(Cl)c(Cl)c2)n1C | – | · | · | · | · | ·
SMILES | LDHA inh | IL-1B inflam inh | RORgamma inh | TDP1 cell CPT | Gal4-VP16 FLuc | TDP1 cell noCPT
CCOC(=O)c1sc(NC(=O)Nc2ccccc2)cc1C | – | -117 | 5µM | 23µM | 2.5µM | 26µM
CSc1ccccc1NC(=O)/C=C/c1ccco1 | – | · | · | · | · | ·
COC(=O)c1cccc(NC(=O)COc2ccc3c(C)cc(=O)oc3c2)c1 | – | · | · | · | · | ·
CCOC(=O)c1ccoc1COC(=O)c1[nH]c(C)c(C(=O)OC)c1C | – | · | · | · | · | ·
CCn1cnnc1-c1cccc(NS(=O)(=O)c2cccc(F)c2)c1 | – | · | · | · | · | ·
COC1=C/C(=C/c2c(N)n3nc(-c4ccc(C)cc4)sc3nc2=O)C=CC1=O | -30 | – | ? | – | – | –
O=C(CSc1cn(CC(=O)N2CCCC2)c2ccccc12)Nc1cc(C(F)(F)F)ccc1Cl | – | · | · | 18µM | · | ?
CCOc1ccc(N=Cc2ccc(N(C)C)cc2)c(O)c1 | – | – | · | 15µM | · | 7.3µM
COc1ccc(OC)c(N/C(N)=N/c2nc(C)cc(C)n2)c1 | – | -77 | – | ? | – | 18µM
Cc1ccc(NC(=S)NCC2CCCO2)cc1C (stereo unspecified) | – | – | ? | – | 10µM | –
Cc1cc(C)cc(NC(=S)/N=C(\N)Nc2nc(C)c3ccccc3n2)c1 | – | – | 2µM | 21µM | 3.2µM | 15µM
O=C(CSc1nc(-c2ccc(Cl)cc2)cs1)Nc1cccc([N+](=O)[O-])c1 | – | – | – | ? | ? | 16.4µM
O=C(Cc1ccccc1)N/N=C/c1ccc[nH]1 | – | – | 13µM | – | – | –
O=[N+]([O-])c1ccc(S(=O)(=O)N2CCN(c3ccnc4cc(Cl)ccc34)CC2)cc1 | – | – | – | 18µM | – | ?
Cc1cc(O)c(C(=O)/C=C/c2ccccc2O)c(=O)o1 | – | ? | – | 23.1µM | – | 29.1µM
CN(C)C(=O)C(Sc1nnc(-c2ccc(Cl)cc2)n1N)c1ccccc1 (stereo unspecified) | – | · | · | · | · | ·
Cc1cc(NC(=O)c2ccc(F)cc2)ccc1-c1cc2ccccc2oc1=O | – | · | · | ? | · | ?
COc1cccc(/C=C/C(=O)N2CCN(S(=O)(=O)c3ccccc3)CC2)c1 | – | – | · | ? | · | 21µM
CCOC(=O)c1c(C)oc2nc(C)nc(NCc3ccc(OC)cc3)c12 | – | · | · | ? | · | ?
N#Cc1ccc(CN(Cc2ccccc2)Cc2ccco2)cc1 | – | · | · | · | · | ·
COc1ccc(Cl)cc1-c1nc(-c2ccc(NC(=O)c3cccs3)cc2)no1 | – | – | – | ? | – | 21µM
Cc1ccccc1OCCNc1cc(N2CCN(CCO)CC2)ccc1[N+](=O)[O-] | – | -76 | – | ? | – | ?
CCCCc1c(-c2ccc(OC)cc2)ncn1CCc1ccccc1OC | – | -114 | · | 21µM | · | 23µM
Cc1nc2cc(F)ccc2cc1C(=O)N1CCN(Cc2ccccc2F)CC1 | – | · | · | · | · | ·
COc1ccccc1NC(=O)C(C)OC(=O)c1cc(C)nc2ccccc12 (stereo unspecified) | – | · | · | · | · | ·
Cc1ccc(-n2c(SCC(=O)Nc3cc(S(=O)(=O)N4CCOCC4)ccc3Cl)nc3ccccc3c2=O)cc1 | – | – | – | – | – | –
COc1ccccc1-n1cnc(N)c1C(=O)c1ccccc1 | – | – | – | 9.2µM | – | 8.2µM
COCc1cccc(C(=O)NCc2ccc(C(=O)O)cc2)c1 | – | · | · | · | · | ·

Compound activity (PubChem)
